Experimental data published in PubChem BioAssay AID720549 (National Center for Advancing Translational Sciences (NCATS), 2013).
Records with an inconclusive call do not appear. Entries that show only a call come without a potency. Activity calls are given as the source filed them. Calls follow the shape of the dose curve; as a rule, active = well fitted inhibition curve with a large enough effect; inconclusive = small, poorly fitted or top-dose-only effect; inactive = flat fitted curve, though single readings scatter.

Each compound was assayed against RecQ-like DNA helicase BLM (Homo sapiens) (UniProt P54132) (assay: qHTS for Inhibitors of Bloom's syndrome helicase (BLM): Helicase ATPase Orthogonal Confirmatory Assay for SAR). Details: purified BLM helicase ATPase activity assay; series mostly up to 57.1 µM.
Sequence of RecQ-like DNA helicase BLM (Homo sapiens) (P54132 whole entry, looked up): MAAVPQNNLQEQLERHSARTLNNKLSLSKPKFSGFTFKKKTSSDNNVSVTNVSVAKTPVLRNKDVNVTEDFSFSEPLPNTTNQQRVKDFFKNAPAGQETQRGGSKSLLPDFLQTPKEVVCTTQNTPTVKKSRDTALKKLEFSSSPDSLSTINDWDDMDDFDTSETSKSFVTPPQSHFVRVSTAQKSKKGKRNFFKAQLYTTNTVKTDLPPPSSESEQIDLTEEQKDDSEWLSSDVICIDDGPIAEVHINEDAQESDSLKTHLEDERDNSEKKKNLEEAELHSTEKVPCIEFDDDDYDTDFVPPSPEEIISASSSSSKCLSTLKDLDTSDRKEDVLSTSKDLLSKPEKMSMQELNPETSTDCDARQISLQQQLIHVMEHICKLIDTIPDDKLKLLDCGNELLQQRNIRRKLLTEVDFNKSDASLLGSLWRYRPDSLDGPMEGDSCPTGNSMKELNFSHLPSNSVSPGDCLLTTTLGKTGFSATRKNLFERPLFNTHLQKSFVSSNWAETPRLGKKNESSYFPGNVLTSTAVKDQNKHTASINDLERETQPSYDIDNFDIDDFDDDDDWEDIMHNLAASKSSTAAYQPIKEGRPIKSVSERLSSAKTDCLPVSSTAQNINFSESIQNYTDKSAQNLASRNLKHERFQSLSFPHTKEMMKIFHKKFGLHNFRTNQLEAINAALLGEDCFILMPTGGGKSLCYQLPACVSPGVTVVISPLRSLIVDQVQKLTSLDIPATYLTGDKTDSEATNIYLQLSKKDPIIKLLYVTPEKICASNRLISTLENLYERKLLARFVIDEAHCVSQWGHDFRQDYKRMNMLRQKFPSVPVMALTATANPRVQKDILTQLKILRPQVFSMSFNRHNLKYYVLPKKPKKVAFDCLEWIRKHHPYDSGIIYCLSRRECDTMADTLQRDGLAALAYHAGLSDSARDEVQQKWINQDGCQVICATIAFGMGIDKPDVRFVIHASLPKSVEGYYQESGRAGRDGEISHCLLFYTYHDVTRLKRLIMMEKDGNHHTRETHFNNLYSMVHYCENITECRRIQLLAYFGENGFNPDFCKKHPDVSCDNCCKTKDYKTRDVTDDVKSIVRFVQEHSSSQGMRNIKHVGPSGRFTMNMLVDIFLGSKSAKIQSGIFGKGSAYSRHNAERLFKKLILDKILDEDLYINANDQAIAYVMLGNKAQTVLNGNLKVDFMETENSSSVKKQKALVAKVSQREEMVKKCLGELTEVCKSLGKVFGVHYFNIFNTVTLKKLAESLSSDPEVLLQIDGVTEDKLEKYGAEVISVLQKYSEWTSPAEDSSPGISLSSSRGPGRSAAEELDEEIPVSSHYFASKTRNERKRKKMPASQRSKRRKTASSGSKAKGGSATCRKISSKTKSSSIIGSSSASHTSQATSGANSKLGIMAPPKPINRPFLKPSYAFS
In short: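 Purified BLM (2 nM) in Tris-HCl pH 8.0 with MgCl2, DTT, Tween-20, preincubated 15 min with compound. Reaction with 200 nM ssDNA and 100 uM ATP ran 15 min; ADP-Glo luminescence, four-parameter Hill fit.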
With `O=C(Nc1ccc2ccccc2c1)Nc1nnc(-c2ccccn2)s1` the Potency was “inactive”. `COc1ccc(-c2nnc(NC(=O)Nc3ccc4ccccc4c3)s2)cc1OC` was tested, and the Potency was “inactive”. In the case of `CCOc1ccc(NC(=O)Nc2ccc(-c3nc4ccccc4[nH]3)cc2)cc1`, the Potency was “inactive”. `Cc1cc(NC(=O)Nc2cccc(-c3ccncc3)n2)ccc1Br` was tested, and the Potency was “inactive”. For `O=C(Nc1cc(C(F)(F)F)cc(C(F)(F)F)c1)Nc1nnc(-c2ccncc2)s1`, the Potency was “inactive”. `N#Cc1cc(NC(=O)Nc2nnc(-c3ccncc3)s2)ccc1Br` was tested, and the Potency was 646 nM (active). For `O=C(Nc1ccc2ccccc2c1)Nc1nnc(-c2ccc(F)cc2)s1`, the Potency was “inactive”. `Cc1cc(NC(=O)Nc2nnc(C3CCCCC3)s2)ccc1Br` was tested, and the Potency was “inactive”. `O=C(Nc1ccc(Cl)nc1)Nc1nnc(-c2ccncc2)s1` was tested, and the Potency was 1620 nM (active). With `O=C(Nc1ccc(Br)cc1)Nc1nnc(-c2ccncc2)s1` the Potency was 8130 nM (active). For `O=C(Nc1ccc(-c2nc3ccccc3[nH]2)cc1)Nc1ccc2c(c1)OCCO2`, the Potency was “inactive”. With `CC(=O)c1ccc(NC(=O)Nc2nnc(-c3ccncc3)s2)cc1` the Potency was “inactive”. `S=C(Nc1ccc(Cl)c(Cl)c1)Nc1nnc(-c2ccncc2)o1` was tested, and the Potency was “inactive”. `Cc1cc(NC(=O)Nc2nnc(-c3ccncc3)s2)ccc1C#N` was tested, and the Potency was 1290 nM (active). For `O=C(Nc1ccc(Oc2ccccc2)cc1)Nc1nnc(-c2ccncc2)s1`, the Potency was “inactive”. For `COc1ccccc1CNC(=O)Nc1nnc(-c2ccncc2)s1`, the Potency was “inactive”. For `COc1ccc(OC)c(-c2nnc(NC(=O)Nc3ccc4ccccc4c3)s2)c1`, the Potency was “inactive”. With `O=C(Cc1nnc(-c2ccncc2)s1)Nc1ccc(F)c(C(F)(F)F)c1` the Potency was “inactive”.
